# The supplement of paper PMC4962491
# ± gives the standard deviation of the averaged measurements.
# Tested on: FaDu
# Test: mitochondrial oxygen consumption rate normalised to cell number, Z score vs plate DMSO wells; higher = higher oxygen consumption (negative = OCR reduction)
# Details: 0.08 µM; treatment time 24 h; assay medium: 5 mM glucose, 5 mM pyruvate, 4 mM glutamine
# Method: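 Secondary screen: FaDu cells were incubated 24 h with the top 130 primary hits at 0.08, 0.4, 2 or 10 uM. Mitochondrial-specific OCR (basal minus antimycin A) was measured on a Seahorse XF96 in medium with 5 mM glucose, 5 mM pyruvate and 4 mM glutamine and normalised to Hoechst cell number. OCR score = (OCR - mean of plate DMSO wells) / SD of plate DMSO wells. Three repeats.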
# 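Note: compound exposure in DMEM (4 mM L-glutamine, 5 mM glucose), antimycin A injected at 2 µM after the basal reading and its residual OCR subtracted from basal.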
row,SMILES,mitochondrial oxygen consumption rate normalised
1,CN(C)c1ccc(C(=C2C=CC(=[N+](C)C)C=C2)c2ccc(N(C)C)cc2)cc1,-0.504 ± 1.3
2,CCCCCCCCCCCCCCCC[N+](C)(C)C,0.46 ± 0.86
3,Cc1c2oc3c(C)ccc(C(=O)N[C@@H]4C(=O)N[C@H](C(C)C)C(=O)N5CCC[C@H]5C(=O)N(C)CC(=O)N(C)[C@@H](C(C)C)C(=O)O[C@@H]4C)c3nc-2c(C(=O)N[C@@H]2C(=O)N[C@H](C(C)C)C(=O)N3CCC[C@H]3C(=O)N(C)CC(=O)N(C)[C@@H](C(C)C)C(=O)O[C@@H]2C)c(N)c1=O,-3.2 ± 1.3
4,O=C1C(O)=C([C@H]2CC[C@H](c3ccc(Cl)cc3)CC2)C(=O)c2ccccc21,-0.607 ± 2.4
5,CCCCCC(=O)O[C@]1(C(C)=O)CC[C@H]2[C@@H]3CCC4=CC(=O)CC[C@]4(C)[C@H]3CC[C@@]21C,0.448 ± 1.4
6,Cc1cc(C2CCCCC2)n(O)c(=O)c1,-0.736 ± 1.4
7,CC(C)OC(=O)C(C)(C)Oc1ccc(C(=O)c2ccc(Cl)cc2)cc1,-0.014 ± 0.66
8,CCCCCCCCCc1ccc(OCCOCCOCCOCCOCCOCCOCCOCCOCCO)cc1,0.0515 ± 1
9,CCc1c2c(nc3ccc(OC(=O)N4CCC(N5CCCCC5)CC4)cc13)-c1cc3c(c(=O)n1C2)COC(=O)[C@]3(O)CC,0.871 ± 0.77
10,CCOc1ccc2nc3cc(N)ccc3c(N)c2c1,-0.404 ± 1.3
11,CCN(CC)CCCC(C)Nc1c2ccc(Cl)cc2nc2ccc(OC)cc12 (stereo not given),-0.58 ± 1.2
12,COc1cc([C@@H]2c3cc4c(cc3[C@@H](O[C@@H]3O[C@@H]5CO[C@@H](c6cccs6)O[C@H]5[C@H](O)[C@H]3O)[C@H]3COC(=O)[C@H]23)OCO4)cc(OC)c1O [Teniposide],0.487 ± 1.3
13,CNC(=O)c1cc(Oc2ccc(NC(=O)Nc3ccc(Cl)c(C(F)(F)F)c3)cc2)ccn1,-1.33 ± 0.69
14,COc1ccc(C[C@H](N)C(=O)N[C@H]2[C@@H](O)[C@H](n3cnc4c(N(C)C)ncnc43)O[C@@H]2CO)cc1,-1.29 ± 1.7
15,Cc1cc(CC(C)CC(C)(C)C)n(O)c(=O)c1 (stereo not given),0.0907 ± 1.2
16,CCCCCCCCCCCCC[N+](C)(C)Cc1ccccc1,-1.59 ± 1.3
17,Nc1c2ccccc2nc2ccccc12,-1.04 ± 0.95
18,CN(C)CCCN1c2ccccc2CCc2ccccc21,-0.638 ± 1.5
19,N=C(NCCCCCCNC(=N)NC(=N)Nc1ccc(Cl)cc1)NC(=N)Nc1ccc(Cl)cc1,0.00962 ± 0.9
20,Cc1cc(/C=C/c2ccc3cc(N(C)C)ccc3[n+]2C)c(C)n1-c1ccccc1,-1.73 ± 1
21,C=CC1=C(C)c2cc3[nH]c(cc4nc(cc5[nH]c(cc1n2)c(C)c5CCC(=O)O)C(CCC(=O)O)=C4C)c(C)c3C=C,0.0776 ± 2.3
22,C[C@]12CC[C@@H]3c4ccc(O)cc4CC[C@H]3[C@@H]1CC[C@@H]2OC(=O)CCC1CCCC1,0.0173 ± 1.4
23,O=C(O[C@H]1CN2CCC1CC2)N1CCc2ccccc2[C@@H]1c1ccccc1,1.08 ± 2.1
24,C[n+]1cc2c3c(ccc2c2ccc4cc5c(cc4c21)OCO5)OCO3,0.385 ± 0.96
25,O=C(O)c1cc(/N=N/c2ccc(O)c(C(=O)O)c2)ccc1O,0.0704 ± 1.6

# Same assay, conditions: 0.4 µM; treatment time 24 h; assay medium: 5 mM glucose, 5 mM pyruvate, 4 mM glutamine
row,SMILES,mitochondrial oxygen consumption rate normalised
1,CN(C)c1ccc(C(=C2C=CC(=[N+](C)C)C=C2)c2ccc(N(C)C)cc2)cc1,-6.33 ± 1.1
2,CCCCCCCCCCCCCCCC[N+](C)(C)C,-0.326 ± 1
3,Cc1c2oc3c(C)ccc(C(=O)N[C@@H]4C(=O)N[C@H](C(C)C)C(=O)N5CCC[C@H]5C(=O)N(C)CC(=O)N(C)[C@@H](C(C)C)C(=O)O[C@@H]4C)c3nc-2c(C(=O)N[C@@H]2C(=O)N[C@H](C(C)C)C(=O)N3CCC[C@H]3C(=O)N(C)CC(=O)N(C)[C@@H](C(C)C)C(=O)O[C@@H]2C)c(N)c1=O,-7.48 ± 0.36
4,O=C1C(O)=C([C@H]2CC[C@H](c3ccc(Cl)cc3)CC2)C(=O)c2ccccc21,1.63 ± 1.6
5,CCCCCC(=O)O[C@]1(C(C)=O)CC[C@H]2[C@@H]3CCC4=CC(=O)CC[C@]4(C)[C@H]3CC[C@@]21C,0.998 ± 0.5
6,Cc1cc(C2CCCCC2)n(O)c(=O)c1,1.35 ± 1
7,CC(C)OC(=O)C(C)(C)Oc1ccc(C(=O)c2ccc(Cl)cc2)cc1,1.08 ± 0.7
8,CCCCCCCCCc1ccc(OCCOCCOCCOCCOCCOCCOCCOCCOCCO)cc1,0.101 ± 0.62
9,CCc1c2c(nc3ccc(OC(=O)N4CCC(N5CCCCC5)CC4)cc13)-c1cc3c(c(=O)n1C2)COC(=O)[C@]3(O)CC,1.67 ± 1.4
10,CCOc1ccc2nc3cc(N)ccc3c(N)c2c1,0.17 ± 0.56
11,CCN(CC)CCCC(C)Nc1c2ccc(Cl)cc2nc2ccc(OC)cc12 (stereo not given),0.524 ± 1.1
12,COc1cc([C@@H]2c3cc4c(cc3[C@@H](O[C@@H]3O[C@@H]5CO[C@@H](c6cccs6)O[C@H]5[C@H](O)[C@H]3O)[C@H]3COC(=O)[C@H]23)OCO4)cc(OC)c1O [Teniposide],0.0174 ± 0.54
13,CNC(=O)c1cc(Oc2ccc(NC(=O)Nc3ccc(Cl)c(C(F)(F)F)c3)cc2)ccn1,-0.411 ± 0.42
14,COc1ccc(C[C@H](N)C(=O)N[C@H]2[C@@H](O)[C@H](n3cnc4c(N(C)C)ncnc43)O[C@@H]2CO)cc1,-0.131 ± 0.75
15,Cc1cc(CC(C)CC(C)(C)C)n(O)c(=O)c1 (stereo not given),0.402 ± 0.1
16,CCCCCCCCCCCCC[N+](C)(C)Cc1ccccc1,-3.65 ± 1.3
17,Nc1c2ccccc2nc2ccccc12,-0.393 ± 0.47
18,CN(C)CCCN1c2ccccc2CCc2ccccc21,-0.388 ± 0.95
19,N=C(NCCCCCCNC(=N)NC(=N)Nc1ccc(Cl)cc1)NC(=N)Nc1ccc(Cl)cc1,1.64 ± 0.46
20,Cc1cc(/C=C/c2ccc3cc(N(C)C)ccc3[n+]2C)c(C)n1-c1ccccc1,-11.7 ± 0.64
21,C=CC1=C(C)c2cc3[nH]c(cc4nc(cc5[nH]c(cc1n2)c(C)c5CCC(=O)O)C(CCC(=O)O)=C4C)c(C)c3C=C,1.29 ± 2
22,C[C@]12CC[C@@H]3c4ccc(O)cc4CC[C@H]3[C@@H]1CC[C@@H]2OC(=O)CCC1CCCC1,0.582 ± 0.51
23,O=C(O[C@H]1CN2CCC1CC2)N1CCc2ccccc2[C@@H]1c1ccccc1,0.729 ± 0.44
24,C[n+]1cc2c3c(ccc2c2ccc4cc5c(cc4c21)OCO5)OCO3,0.59 ± 0.68
25,O=C(O)c1cc(/N=N/c2ccc(O)c(C(=O)O)c2)ccc1O,0.359 ± 0.82
